Experimental findings from PubChem BioAssay (NCI) are described below.

What all share (assay): NCI-60 one-dose screen, 48 h (100 = growth as untreated, 0 = no growth, -100 = all killed)
The test system of one experiment is T-47D breast. To be noted: 10 µM.
In another experiment the test system is BT-549 breast. To be noted: 10 µM unless noted.
The next experiment deals with MDA-MB-435 melanoma. To be noted: 10 µM unless noted.
In the next experiment the test system is SW-620 colon. The note with it: 10 µM unless noted.
A further experiment concerns MCF7 breast. The note with it: 10 µM unless noted.
A further experiment has as its system HCT-116 colon. The note with it: 10 µM unless noted.
A further experiment has as its system KM12 colon. To be noted: 10 µM unless noted.

The panel holds about 83,000 compounds, 20% with a hit somewhere; the sample as a whole holds those more often.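 48-hour exposure, single concentration, 96-well plates; percent growth endpoint where 0 means no net growth. Active: below 10.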 Unmarked numbers belong to inactive results. Activity calls are given as the source filed them.

In the case of `O=c1oc2ccccc2cc1-c1csc(N=Nc2c(O)[nH]c3ccc(Cl)cc23)n1`, the growth in the experiment with T-47D breast is 98.8%; in the experiment on BT-549 breast it was 99%; with MDA-MB-435 melanoma, 98.9%; in the experiment with SW-620 colon, 103%; with MCF7 breast it was 93.5%; with HCT-116 colon, 107%. In addition, the growth with KM12 colon is 108%.
Regarding `Cc1nc(NN)c([N+](=O)[O-])c(NN)n1`, the growth in the experiment on T-47D breast was 103%; in the experiment on BT-549 breast, 107%; in the experiment with MDA-MB-435 melanoma it was 104%; in the experiment on SW-620 colon it was 104%; with MCF7 breast, 98.7%; with HCT-116 colon, 99.2%. For the same molecule, the growth with KM12 colon is 104%.
In the case of `COC(=O)c1c2c(c(C)[n+]([O-])c1C)C(=O)C(NCc1ccc(O)cc1)=CC2=O`, the growth in the experiment with T-47D breast is -7.43% (active); in the experiment on BT-549 breast it was 34.5%; in the experiment with MDA-MB-435 melanoma it was -96.5% (active); in the experiment with SW-620 colon it was -3.33% (active); in the experiment on MCF7 breast it was -63.4% (active); with HCT-116 colon, -6.79% (active). Further, in the experiment on KM12 colon, the growth is 2.07% (active).
As for `Cc1ccc(C)c2c1sc1nc3nc4sc5ccccc5n4c(=N)c3c(=O)n12`, the growth in the experiment with T-47D breast is 78.9%; in the experiment with BT-549 breast it was 115%; in the experiment on MDA-MB-435 melanoma, 121%; with SW-620 colon, 108%; with MCF7 breast, 51.1%; with HCT-116 colon, 91.6%. The growth with KM12 colon was 101%.
Consider `Cc1cc(NS(=O)(=O)c2ccc(NC(=O)COc3ccc(-c4cc5ccccc5[nH]4)cc3)cc2)no1`, for which the growth in the experiment with T-47D breast is -19.8% (active); in the experiment on BT-549 breast it was 11.9%; with MDA-MB-435 melanoma, -11.9% (active); in the experiment on SW-620 colon, 15.9%; in the experiment with MCF7 breast it was 1.1% (active); in the experiment with HCT-116 colon, 2.8% (active). Also, the growth in the experiment with KM12 colon is 10.3%.
As for `CC(=O)Nc1ccc(S(=O)(=O)N/N=C\c2ccc(Cl)c(Cl)c2)cc1`, the growth in the experiment with T-47D breast is 86.7%; in the experiment with BT-549 breast, 99.7%; with MDA-MB-435 melanoma, 105%; in the experiment with SW-620 colon it was 99.7%; with MCF7 breast, 95.6%; in the experiment with HCT-116 colon it was 101%. In the experiment with KM12 colon, the growth is 107%.
With `O=C(c1ccc2ncc(-c3nc(NC4CC4)ncc3F)n2c1)N1CCOCC1`, the growth is 32.2% in the experiment on T-47D breast; 52.4% in the experiment on BT-549 breast; 32% in the experiment on MDA-MB-435 melanoma; 10.2% with SW-620 colon; 5.99% (active) in the experiment with MCF7 breast; 0.221% (active) in the experiment on HCT-116 colon. In the experiment on KM12 colon, the growth is 2.99% (active).
On to `NC(=O)c1nc2c([nH]c1=O)CCCC2`, for which the growth in the experiment with T-47D breast is 92.7%; in the experiment on BT-549 breast it was 115%; with MDA-MB-435 melanoma, 113%; with SW-620 colon, 101%; in the experiment on MCF7 breast, 98.7%; with HCT-116 colon, 109%. Further, the growth in the experiment on KM12 colon was 98.8%.
Regarding `COc1ccc(C(=O)COc2cccc(/C=C3\CSc4ccc(C)cc4C3=O)c2)cc1`, the growth in the experiment with T-47D breast is 79.7%; with BT-549 breast, 108%; in the experiment on MDA-MB-435 melanoma it was 69.5%; in the experiment with SW-620 colon, -21.5% (active); in the experiment on MCF7 breast, 30.9%; in the experiment on HCT-116 colon, 53.1%. Also, in the experiment on KM12 colon, the growth was 79.6%.
For the molecule `COC(=O)c1c2c(c(C)[n+]([O-])c1C)C(=O)C=C(NCc1cccc(Cl)c1)C2=O`, the growth in the experiment on T-47D breast was -37.6% (active); in the experiment with BT-549 breast, -82.3% (active); in the experiment on MDA-MB-435 melanoma, -92.1% (active); in the experiment with SW-620 colon it was -31.4% (active); in the experiment with MCF7 breast it was -61.3% (active); with HCT-116 colon, -13.7% (active). For the same molecule, the growth with KM12 colon is 0.497% (active).
Consider `COC(=O)c1c2c(c(C)[n+]([O-])c1C)C(=O)C=C(NCc1ccc(F)c(Cl)c1)C2=O`, for which the growth in the experiment on T-47D breast was -41.9% (active); with BT-549 breast, -96.9% (active); with MDA-MB-435 melanoma, -96.9% (active); in the experiment with SW-620 colon, -29.6% (active); with MCF7 breast, -61.9% (active); in the experiment with HCT-116 colon it was -48.6% (active). Moreover, in the experiment on KM12 colon, the growth was -16.5% (active).
Consider `CCC(=O)Nc1nnc(Cc2ccc(OC)c(OC)c2)s1`, for which the growth in the experiment on T-47D breast is -18.7% (active); in the experiment on BT-549 breast it was -66.8% (active); in the experiment on MDA-MB-435 melanoma, -52% (active); with SW-620 colon, 33.8%; in the experiment with MCF7 breast it was 15.1%; in the experiment with HCT-116 colon it was -68.2% (active). Besides, the growth in the experiment with KM12 colon is 36.3%.
On to `O=[N+]([O-])c1cc2c(cc1Br)-c1ccccc1C2`, for which the growth with T-47D breast was 14.9%; in the experiment on BT-549 breast, 76.8%; in the experiment on MDA-MB-435 melanoma, 94.7%; with SW-620 colon, 83.6%; in the experiment with MCF7 breast, 3.07% (active); in the experiment with HCT-116 colon, 84%. In the experiment on KM12 colon, the growth is 58.5%.
Consider `CCN1CCN(C(=S)SCC(=O)Nc2nc3ccc(OC)cc3s2)CC1`, for which the growth with T-47D breast was 86.6%; in the experiment on BT-549 breast, 89.5%; in the experiment with MDA-MB-435 melanoma, 107%; in the experiment with SW-620 colon it was 110%; with MCF7 breast it was 96.3%; with HCT-116 colon, 95.8%. Further, in the experiment with KM12 colon, the growth was 90.6%.
`CCOC(=O)c1cc2c(n(C)c1=O)-c1cnn(-c3ccc(OC)cc3)c1CC2`: the growth was 82.8% with T-47D breast; 101% with BT-549 breast; 92.6% in the experiment on MDA-MB-435 melanoma; 119% with SW-620 colon; 97.2% with MCF7 breast; 108% in the experiment with HCT-116 colon. Further, in the experiment on KM12 colon, the growth is 112%.
For `O=C1C(N2CCOCC2)=Cc2cccc3cccc1c23`, the growth in the experiment on T-47D breast was 86.6%; in the experiment with BT-549 breast, 109%; with MDA-MB-435 melanoma, 102%; with SW-620 colon it was 98.3%; in the experiment on MCF7 breast, 66.2%; in the experiment with HCT-116 colon it was 94.7%. Also, the growth in the experiment with KM12 colon is 95.8%.
Take `CC(=O)N(CC(O)CO)c1c(I)c(C(=O)NCCO)c(I)c(C(=O)NCC(O)CO)c1I` (configuration not stated): the growth is 101% in the experiment with T-47D breast; 94.3% with BT-549 breast; 105% with MDA-MB-435 melanoma; 109% in the experiment on SW-620 colon; 104% in the experiment on MCF7 breast; 97% in the experiment with HCT-116 colon. Further, in the experiment with KM12 colon, the growth is 103%.
For the molecule `Clc1ccccc1Nc1ccc2nnc(-c3ccncc3)n2n1`, the growth in the experiment with T-47D breast was 100%; in the experiment on BT-549 breast it was 101%; with MDA-MB-435 melanoma, 98%; in the experiment with SW-620 colon it was 114%; in the experiment on MCF7 breast it was 95.9%; in the experiment with HCT-116 colon, 101%. Also, the growth in the experiment on KM12 colon was 101%.
On to `CC(C)(C)CC(C)(C)N(CSc1ccc(Cl)cc1)CSc1ccc(Cl)cc1`, for which the growth in the experiment on T-47D breast is 63.2%; in the experiment with BT-549 breast, -52.4% (active); in the experiment on MDA-MB-435 melanoma, 46.3%; in the experiment with SW-620 colon it was 35.9%; in the experiment with MCF7 breast, 31.4%; in the experiment with HCT-116 colon, 25.5%. Also, the growth with KM12 colon is 33.5%.
`c1ccc(-c2nc(N3CCOCC3)c3c4c(sc3n2)CCCCCC4)nc1`: the growth in the experiment with T-47D breast is 17.8%; with BT-549 breast it was 58.3%; with MDA-MB-435 melanoma it was 61.9%; in the experiment on SW-620 colon it was 86.9%; with MCF7 breast, 3.9% (active); with HCT-116 colon it was 27.7%. Further, the growth in the experiment on KM12 colon was 44.7%.
Take `CCOC(=O)c1c(-c2cc(OC)c(OC)c(OC)c2)csc1N`: the growth with T-47D breast was 94%; in the experiment on BT-549 breast, 117%; in the experiment with MDA-MB-435 melanoma it was -1.03% (active); with SW-620 colon it was 76.6%; in the experiment on MCF7 breast, 78.1%; in the experiment on HCT-116 colon, 90.4%. In addition, in the experiment on KM12 colon, the growth was 64.2%.
As to `CCOC(=O)C1=C(C)N2C(=NC3=C(CCCC/C3=C\c3cc(OC)c(OC)c(OC)c3)C2c2cc(OC)c(OC)c(OC)c2)S1` (configuration not stated), the growth with T-47D breast was 45.9%; in the experiment on BT-549 breast, 55.1%; with MDA-MB-435 melanoma, 68.4%; in the experiment on SW-620 colon it was 82.5%; in the experiment with MCF7 breast, 60.9%; with HCT-116 colon, 68%. The growth in the experiment with KM12 colon was 67.5%.
For `COCCOC1=C(Cl)C(=O)c2ccccc2C1=O`, the growth with T-47D breast is -49% (active); in the experiment on BT-549 breast, -23% (active); with MDA-MB-435 melanoma it was 4.68% (active); with SW-620 colon, -3.69% (active); in the experiment on MCF7 breast, 15.4%; in the experiment with HCT-116 colon, -13.5% (active). In the experiment on KM12 colon, the growth was -41.7% (active).
Take `C=C(C)COC(=O)c1ccccc1C(=O)OCC1(C)CO1` (configuration not stated): the growth was 102% in the experiment on T-47D breast; 102% with BT-549 breast; 106% in the experiment on MDA-MB-435 melanoma; 105% in the experiment with SW-620 colon; 104% with MCF7 breast; 105% in the experiment with HCT-116 colon. For the same molecule, the growth with KM12 colon is 112%.
`CN1CCC(OC2c3ccccc3CCc3ccccc32)CC1`: the growth in the experiment with T-47D breast was 94.9%; with BT-549 breast it was 90.7%; with MDA-MB-435 melanoma, 95.5%; in the experiment with SW-620 colon, 95.1%; in the experiment on MCF7 breast, 90.5%; in the experiment with HCT-116 colon, 98.4%. In addition, in the experiment with KM12 colon, the growth was 102%.
On to `O=C1C(OCCOc2ccccc2)=C(OCCOc2ccccc2)C(=O)c2ccccc21`, for which the growth in the experiment on T-47D breast was 78.2%; in the experiment with BT-549 breast, 27.4%; in the experiment on MDA-MB-435 melanoma, 75.8%; with SW-620 colon, 45.1%; in the experiment with MCF7 breast, 64%; in the experiment with HCT-116 colon it was 26%. The growth in the experiment with KM12 colon was 57.8%.
